# Measurements as given in PubChem BioAssay AID1159580 (chemical genetic matrix, 2015).
# Out of some 5,500 compounds screened, about 2,000 (36%) were called active. Not shown: some 18% with an inconclusive outcome. Some of the results follow. Values without a mark were called inactive. Rule as the data show it: active = normalized growth mostly below about 0.91 (no sharp cut-off); inconclusive = no clear call, values can overlap the other calls; inactive = mostly above about 0.92.
# Experiment: chemical genetic growth profiling, strain panel (AID 1159580);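 also: tested at 20 µM; growth read once vehicle control cultures reached saturation at 30 °C; 1 = growth at the plate median or of vehicle wells; lower values mean less growth of the strain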
# Details: S. cerevisiae deletion strains, growth OD
# [1] = locus YDL101C, strain DUN1, stronger effect = lower value
# [2] = locus YDR150W, strain NUM1, stronger effect = lower value
# [3] = locus YGR078C, strain PAC10, stronger effect = lower value
# [4] = locus YHR030C, strain SLT2, stronger effect = lower value
# [5] = locus YPL055C, strain LGE1, stronger effect = lower value
smiles,measurement,setting,value
OC(CSc1ccccc1)CN1CCN(c2ccc(C(F)(F)F)cn2)CC1 (stereo not drawn),normalized growth,"locus YAL013W, strain DEP1, stronger effect = lower value",1.01
same,normalized growth,"locus YBR229C, strain ROT2, stronger effect = lower value",1
same,normalized growth,[1],1.01
same,normalized growth,"locus YDL134C, strain PPH21, stronger effect = lower value",0.185 (active)
same,normalized growth,[2],0.87
same,normalized growth,"locus YEL061C, strain CIN8, stronger effect = lower value",0.657 (active)
same,normalized growth,[3],1
same,normalized growth,[4],0.203 (active)
same,normalized growth,"locus YHR087W, strain rtc3, stronger effect = lower value",0.994
same,normalized growth,"locus YJR043C, strain POL32, stronger effect = lower value",0.991
same,normalized growth,"locus YJR075W, strain HOC1, stronger effect = lower value",1
same,normalized growth,"locus YLR039C, strain RIC1, stronger effect = lower value",0.591 (active)
same,normalized growth,"locus YLR058C, strain SHM2 (second series), stronger effect = lower value",1.01
same,normalized growth,"locus YLR085C, strain ARP6, stronger effect = lower value",0.387 (active)
same,normalized growth,"locus YLR262C, strain YPT6, stronger effect = lower value",0.468 (active)
same,normalized growth,"locus YML094W, strain GIM5, stronger effect = lower value",0.686 (active)
same,normalized growth,"locus YMR219W, strain ESC1, stronger effect = lower value",1
same,normalized growth,"locus YMR263W, strain SAP30, stronger effect = lower value",0.966
same,normalized growth,"locus YMR307W, strain GAS1, stronger effect = lower value",0.698
same,normalized growth,"locus YNL153C, strain GIM3, stronger effect = lower value",1.03
same,normalized growth,"locus YNL298W, strain CLA4 (second series), stronger effect = lower value",0.601 (active)
same,normalized growth,"locus YNL322C, strain KRE1, stronger effect = lower value",1.01
same,normalized growth,"locus YNR030W, strain Alg12, stronger effect = lower value",0.668 (active)
same,normalized growth,[5],0.898
same,normalized growth,"locus YPL241C, strain CIN2, stronger effect = lower value",0.763 (active)
same,normalized growth,"locus YPR135W, strain CTF4, stronger effect = lower value",0.442 (active)
OC(CSc1ccccc1)CN1CCN(c2nc(-c3ccccc3)ns2)CC1 (stereo not drawn),normalized growth,"locus YAR019C, strain CDC15, stronger effect = lower value",0.991
same,normalized growth,"locus YBL105C, strain PKC1, stronger effect = lower value",0.977
same,normalized growth,"locus YBR135W, strain CKS1, stronger effect = lower value",0.993
same,normalized growth,"locus YBR136W, strain MEC1, stronger effect = lower value",0.977
same,normalized growth,"locus YBR160W, strain CDC28, stronger effect = lower value",0.982
same,normalized growth,"locus YDL017W, strain CDC7, stronger effect = lower value",0.989
same,normalized growth,"locus YDL028C, strain MPS1, stronger effect = lower value",0.99
same,normalized growth,[1],0.98
same,normalized growth,"locus YDL108W, strain KIN28, stronger effect = lower value",0.99
same,normalized growth,"locus YDL132W, strain cdc53, stronger effect = lower value",0.996
same,normalized growth,"locus YDL214C, strain PRR2, stronger effect = lower value",0.932
same,normalized growth,"locus YDR052C, strain DBF4, stronger effect = lower value",0.981
same,normalized growth,"locus YDR054C, strain cdc34, stronger effect = lower value",0.977
same,normalized growth,"locus YDR226W, strain ADK1, stronger effect = lower value",0.989
same,normalized growth,"locus YDR477W, strain SNF1, stronger effect = lower value",0.931
same,normalized growth,"locus YER123W, strain YCK3, stronger effect = lower value",0.908
same,normalized growth,"locus YER133W, strain GLC7, stronger effect = lower value",0.941
same,normalized growth,"locus YFL009W, strain cdc4, stronger effect = lower value",0.987
same,normalized growth,"locus YFL029C, strain CAK1, stronger effect = lower value",0.983
same,normalized growth,"locus YFR003C, strain YPI1, stronger effect = lower value",0.989
same,normalized growth,"locus YFR019W, strain FAB1, stronger effect = lower value",0.93
same,normalized growth,"locus YFR028C, strain CDC14, stronger effect = lower value",0.984
same,normalized growth,"locus YGR040W, strain KSS1, stronger effect = lower value",0.915
same,normalized growth,"locus YGR052W, strain FMP48, stronger effect = lower value",0.993
same,normalized growth,"locus YGR092W, strain DBF2, stronger effect = lower value",0.935
same,normalized growth,[4],0.941
same,normalized growth,"locus YHR079C, strain IRE1, stronger effect = lower value",0.962
same,normalized growth,"locus YHR082C, strain KSP1, stronger effect = lower value",0.983
same,normalized growth,"locus YHR205W, strain SCH9, stronger effect = lower value",0.921
same,normalized growth,"locus YIL147C, strain SLN1, stronger effect = lower value",0.987
same,normalized growth,"locus YJL095W, strain BCK1, stronger effect = lower value",0.947
same,normalized growth,"locus YJL128C, strain PBS2, stronger effect = lower value",0.945
same,normalized growth,"locus YJL157C, strain FAR1, stronger effect = lower value",0.915
same,normalized growth,"locus YJR016C, strain ILV3, stronger effect = lower value",0.982
same,normalized growth,"locus YJR066W, strain TOR1 (second series), stronger effect = lower value",0.888
same,normalized growth,"locus YJR066W, strain TOR1, stronger effect = lower value",1.01
same,normalized growth,"locus YKL048C, strain ELM1, stronger effect = lower value",0.954
same,normalized growth,"locus YKL067W, strain YNK1, stronger effect = lower value",0.943
same,normalized growth,"locus YKL101W, strain HSL1, stronger effect = lower value",0.927
same,normalized growth,"locus YKL193C, strain SDS22, stronger effect = lower value",0.987
same,normalized growth,"locus YKL203C, strain TOR2, stronger effect = lower value",0.989
same,normalized growth,"locus YLR113W, strain HOG1, stronger effect = lower value",0.847 (active)
same,normalized growth,"locus YLR133W, strain CKI1, stronger effect = lower value",0.935
same,normalized growth,"locus YLR403W, strain SFP1, stronger effect = lower value",0.9
same,normalized growth,"locus YML070W, strain DAK1, stronger effect = lower value",0.9
same,normalized growth,"locus YMR001C, strain CDC5, stronger effect = lower value",0.983
same,normalized growth,"locus YMR205C, strain PFK2 (second series), stronger effect = lower value",0.944
same,normalized growth,"locus YMR277W, strain FCP1, stronger effect = lower value",0.991
same,normalized growth,"locus YNL006W, strain LST8, stronger effect = lower value",0.997
same,normalized growth,"locus YNL020C, strain ARK1, stronger effect = lower value",0.935
same,normalized growth,"locus YNL161W, strain CBK1, stronger effect = lower value",0.98
same,normalized growth,"locus YNL183C, strain NPR1, stronger effect = lower value",0.972
same,normalized growth,"locus YNL207W, strain RIO2, stronger effect = lower value",0.987
same,normalized growth,"locus YNL222W, strain SSU72, stronger effect = lower value",0.991
same,normalized growth,"locus YNL307C, strain MCK1 (second series), stronger effect = lower value",0.927
same,normalized growth,"locus YOL078W, strain AVO1, stronger effect = lower value",0.98
same,normalized growth,"locus YOL136C, strain PFK27, stronger effect = lower value",0.903
same,normalized growth,"locus YOR061W, strain CKA2, stronger effect = lower value",0.936
same,normalized growth,"locus YOR119C, strain RIO1, stronger effect = lower value",0.994
same,normalized growth,"locus YOR231W, strain MKK1, stronger effect = lower value",0.882
same,normalized growth,"locus YOR329C, strain SCD5, stronger effect = lower value",0.982
same,normalized growth,"locus YPL031C, strain PHO85, stronger effect = lower value",0.952
same,normalized growth,"locus YPL153C, strain RAD53, stronger effect = lower value",0.937
same,normalized growth,"locus YPL204W, strain HRR25, stronger effect = lower value",0.932
same,normalized growth,"locus YPL209C, strain IPL1, stronger effect = lower value",0.981
same,normalized growth,"locus YPL256C, strain CLN2, stronger effect = lower value",0.889
same,normalized growth,"locus YPR025C, strain CCL1, stronger effect = lower value",0.987
same,normalized growth,"locus YPR106W, strain ISR1, stronger effect = lower value",0.976
same,normalized growth,"locus YPR111W, strain DBF20, stronger effect = lower value",0.961
same,normalized growth,"strain NNK1, stronger effect = lower value",0.973
same,normalized growth,"strain TSCII, stronger effect = lower value",0.984
COc1ccccc1N1CCN(CC(O)COc2cccc3ccccc23)CC1 (stereo not drawn),normalized growth,"locus YAL040C, strain CLN3, stronger effect = lower value",0.993
same,normalized growth,"locus YCL061C, strain MRC1 (second series), stronger effect = lower value",0.992
same,normalized growth,[2],0.998
same,normalized growth,"locus YDR363W, strain ESC2, stronger effect = lower value",0.965
same,normalized growth,"locus YER002W, strain NOP16, stronger effect = lower value",1.02
same,normalized growth,[3],0.978
same,normalized growth,"locus YNL175C, strain NOP13, stronger effect = lower value",1.01
same,normalized growth,"locus YNL197C, strain WHI3, stronger effect = lower value",1.04
same,normalized growth,"locus YNL224C, strain SQS1, stronger effect = lower value",0.99
same,normalized growth,"locus YOR083W, strain WHI5 (second series), stronger effect = lower value",1.02
same,normalized growth,[5],0.976
